# Measurements as given in PubChem BioAssay (Tox21).
# Unmarked numbers belong to inactive results. Calls of active or inactive are those of the source. The call rests on the fitted dose curve.
# Target: Acetylcholinesterase (Homo sapiens) (UniProt P22303)
# Assay: Acetylcholinesterase (AChE) small molecule antagonists: enzyme-based qHTS assay with human liver microsomes (AID 1347399); further: nearly all actives have a fitted effect of over 60% in size
# Conditions: Potency: qHTS inhibition; series mostly up to 115 µM; activity change, negative = inhibition: at the top concentration
# Description: National Center for Advancing Translational Sciences [NCATS]
# Division of Preclinical Innovation [DPI]
# U.S. Environmental Protection Agency [EPA]
# National Institutes of Environmental Health Sciences [NIEHS]
# National Toxicology Program [NTP]
# U.S. Food and Drug Administration [FDA]
# Acetylcholinesterase (AChE) is the primary cholinesterase in the body that hydrolyzes a key neurotransmitter, acetylcholine. Inhibition of AChE activity can lead to neurotoxicity. The known inhibitors include organophosphorous pesticides (OP), chemical warfare agents, drugs, and various phytochemicals. Some compounds like OP compounds may need metabolic activation to be active AChE inhibitors. The cytochrome P450 (CYP) superfamily in the human microsomes is responsible for the metabolism of various endogenous and exogenous compounds.
# An enzyme-based assay with the recombinant human AChE, human liver microsomes and Amplite Colormetric acetylcholinesterase assay kit (AAT Bioquest, Sunnyvale, CA) was used to evaluate compounds in the Tox21 10K library that need metabolic activation for AChE inhibition. The assay uses 5, 5-dithiobis-(2-nitrobenzoic acid) (DTNB) to quantify the thiocholine produced from the hydrolysis of acetylthiocholine by AChE.
# Tox21 Assay Protocol Summary:
# For the enzyme-based AChE assay with microsomes addition, a mixture of human AChE (50 mU/mL) and human liver microsomes (0.25 mg/mL, final concentration) in 3 uL/well was dispensed into black, clear-bottom 1536-well plates using a Multidrop Combi dispenser (Thermo Scientific, MA). Then, 23 nL of compound or DMSO (vehicle control) was transferred into the assay plates by a Pintool Station (Wako Automation, CA). Following compound addition, 1 uL of NADPH (0.25 mg/mL, final concentration) was transferred to the assay plate by a Flying Reagent Dispenser (Beckman Coulter, CA). The plates were incubated for 30 min at 37 C and 5% CO2, followed by the addition of 4 uL of colorimetric detection cocktail solution (DTNB, acetylthiocholine) into each well using a Flying Reagent Dispenser (Beckman Coulter, CA) and then 10 min incubation at room temperature.
# On the % scale 0 is the no-effect control and ±100 the full control effect; potency means the concentration at half of the fitted maximal effect.
# Chain of Acetylcholinesterase (Homo sapiens) (P22303 whole entry, looked up): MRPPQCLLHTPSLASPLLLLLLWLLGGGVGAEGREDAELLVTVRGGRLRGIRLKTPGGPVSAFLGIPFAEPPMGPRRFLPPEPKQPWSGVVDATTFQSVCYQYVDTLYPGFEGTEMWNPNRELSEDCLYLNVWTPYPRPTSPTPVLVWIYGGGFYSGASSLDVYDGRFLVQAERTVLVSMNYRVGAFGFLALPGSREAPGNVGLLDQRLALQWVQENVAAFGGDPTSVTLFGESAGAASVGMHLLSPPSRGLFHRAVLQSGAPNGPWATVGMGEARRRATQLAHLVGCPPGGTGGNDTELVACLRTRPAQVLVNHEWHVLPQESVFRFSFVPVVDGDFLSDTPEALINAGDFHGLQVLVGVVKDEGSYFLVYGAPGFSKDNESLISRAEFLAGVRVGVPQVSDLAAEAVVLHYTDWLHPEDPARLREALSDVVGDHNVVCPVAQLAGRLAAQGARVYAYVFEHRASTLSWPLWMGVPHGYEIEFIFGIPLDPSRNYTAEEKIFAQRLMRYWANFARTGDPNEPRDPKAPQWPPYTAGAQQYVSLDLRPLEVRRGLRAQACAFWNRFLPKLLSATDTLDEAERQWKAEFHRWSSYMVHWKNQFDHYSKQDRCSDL
Structure (SMILES),"activity change, negative = inhibition",Potency
N#CC(CCc1ccc(Cl)cc1)(Cn1cncn1)c1ccccc1 (stereo not given),1.22%,
COCC(=O)N(c1c(C)cccc1C)N1CCOC1=O,0.169%,
CC1(C)COP(Oc2ccccc2)OC1,-0.298%,
ClCC(Cl)(Cl)Cl,-2.89%,
CNC(=O)Oc1ccccc1C1OCCO1,-0.917%,
CC(C)COP(=O)(OCC(C)C)OCC(C)C,0.458%,
COc1cc(C[C@@H](C)N)c(OC)cc1C,0.346%,
C=CC1CC=CCC1 (stereo not given),3.59%,
C=CCC1=C(C)[C@@H](OC(=O)[C@@H]2[C@@H](C=C(C)C)C2(C)C)CC1=O,1.16%,
O=C(Nc1ccccc1)c1ccccc1I,-1.89%,
Fc1ccc(C2(Cn3cncn3)OC2c2ccccc2Cl)cc1 (stereo not given),-0.554%,
Nc1cc(Cl)ccc1O,-19.1%,
N#CC(O)c1ccccc1 (stereo not given),0%,
COc1cc2c(cc1OC)[C@@]13CCN4CC5=CCO[C@H]6CC(=O)N2[C@H]1[C@H]6[C@H]5C[C@H]43,-0.632%,
CC1(C)C(=O)NC(=O)NC1=O,-2.29%,
OC(c1ccc(F)cc1)(c1cncnc1)c1ccccc1Cl (stereo not given),0.229%,
Cc1nnc2n1-c1sc(CCC(=O)N3CCOCC3)cc1C(c1ccccc1Cl)=NC2,-0.336% [at 53 µM],
CC(C=O)Cc1ccc2c(c1)OCO2 (stereo not given),0.296%,
CCCCc1c(C)nc(NCC)[nH]c1=O,-0.472%,
CCCCOC(=O)c1ccccc1C(=O)O,-0.0459%,

Structure (SMILES),"activity change, negative = inhibition",Potency
N#Cc1ccncc1,-0.407%,
CCSC(=O)N(CC)C1CCCCC1,0.952%,
Cc1ccccc1CO[C@@H]1C[C@@]2(C(C)C)CC[C@]1(C)O2,-0.926%,
CCOP(=S)(OCC)SCSP(=S)(OCC)OCC,,17.8 µM (active)
Nc1cc2c3c(c1)C(c1ccccc1)=N[C@@H](NC(=O)c1cccnc1)C(=O)N3CC2,0.88%,
CCS(=O)(=O)CCSP(=O)(OC)OC,0.458%,
COC(=O)c1ccccc1S(=O)(=O)NC(=O)Nc1nc(C)cc(C)n1,-2.28%,
NC(=S)C(N)=S,0.341%,
CC(Cl)(Cl)[N+](=O)[O-],2.16%,
O=[N+]([O-])c1ccc(CBr)cc1,-0.354%,
CCOc1nc(C(Cl)(Cl)Cl)ns1,6.08%,
O=c1oc2ccccc2c(O)c1C1CCCc2ccccc21 (stereo not given),0.382%,
CN1CCN(C(=O)O[C@H]2c3nccnc3C(=O)N2c2ccc(Cl)cn2)CC1,-0.0184% [at 53 µM],
CCCCOC(=O)c1ccccc1N,-3.26%,
CNC(=O)O/N=C(\C)SC,,17.8 µM (active)
CC(=O)CC(c1ccc(Cl)cc1)c1c(O)c2ccccc2oc1=O (stereo not given),-1.84%,
CCN(CC)CCOC(=O)C(C)(c1ccccc1)c1ccccc1,-1.36% [at 53 µM],
C[C@]1(O)CC[C@H]2[C@@H]3CCC4=CC(=O)CC[C@]4(C)[C@@]3(F)[C@@H](O)C[C@@]21C,-4.11%,
CCC1(c2ccccc2)C(=O)N=C(O)NC1=O (stereo not given),-0.141%,
C[N+](=O)[O-],0%,
